Experimental data taken from PubChem BioAssay (NCI).
The panel holds about 83,000 compounds, 20% with a hit somewhere; the sample as a whole holds those more often.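 Testing used 96-well plates and a 48-hour single-concentration exposure. Example: -40 means 40% of the starting cells died.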 The source made the active and inactive calls. The calls were made as follows: active = growth percent below 10; inactive = the rest.

What was measured:
Test in all cases: NCI-60 one-dose screen, 48 h (100 = growth as untreated, 0 = no growth, -100 = all killed)
NCI-H23 lung = settings: 10 µM unless noted
NCI-H322M lung = settings: 10 µM unless noted
HOP-62 NSCLC = settings: 10 µM unless noted
NCI-H460 lung = settings: 10 µM unless noted
HOP-92 NSCLC = settings: 10 µM unless noted
NCI-H522 lung = settings: 10 µM unless noted
A549/ATCC NSCLC = settings: 10 µM unless noted
786-0 renal = settings: 10 µM unless noted
COLO 205 colon = settings: 10 µM unless noted
DU-145 prostate = settings: 10 µM unless noted
K-562 leukemia = settings: 10 µM unless noted
MALME-3M melanoma = settings: 10 µM unless noted
MDA-MB-231 breast = settings: 10 µM unless noted
SF-268 CNS = settings: 10 µM unless noted
SF-295 CNS = settings: 10 µM unless noted
SF-539 CNS = settings: 10 µM unless noted
UACC-257 melanoma = settings: 10 µM
M14 melanoma = settings: 10 µM unless noted
RXF 393 renal = settings: 10 µM unless noted

Measured: growth

CC1(C)CC[C@]2(C(=O)N3CCCNCC3)CC[C@]3(C)C(=CC[C@@H]4[C@@]5(C)CCC(=O)C(C)(C)[C@@H]5CC[C@]43C)[C@H]2C1
inactive: NCI-H23 lung 101% | NCI-H322M lung 101% | HOP-62 NSCLC 109% | NCI-H460 lung 106% | HOP-92 NSCLC 96.6% | NCI-H522 lung 98.6% | A549/ATCC NSCLC 106% | 786-0 renal 99.5% | COLO 205 colon 115% | DU-145 prostate 108% | K-562 leukemia 96.8% | MALME-3M melanoma 110% | MDA-MB-231 breast 106% | SF-268 CNS 102% | SF-295 CNS 104% | SF-539 CNS 97.2% | UACC-257 melanoma 105% | M14 melanoma 110%

CCOC(=O)c1c(Nc2ccccc2)nn2c(-c3ccc(OC)c(OC)c3)ccnc12
inactive: NCI-H23 lung 70.8% | NCI-H322M lung 92.5% | HOP-62 NSCLC 72.7% | NCI-H460 lung 47.9% | NCI-H522 lung 69.3% | A549/ATCC NSCLC 52.6% | 786-0 renal 37.6% | COLO 205 colon 55.7% | DU-145 prostate 74.2% | K-562 leukemia 19.8% | MALME-3M melanoma 76.2% | MDA-MB-231 breast 34.9% | SF-268 CNS 68.1% | SF-295 CNS 49% | SF-539 CNS 60.2% | UACC-257 melanoma 95.2% | M14 melanoma 53.6%
active: HOP-92 NSCLC 5.27%

CCOC(=O)Nc1ccc(-c2nc(-c3cccc(O)c3)c(-c3ccnc(Br)c3)[nH]2)cc1
inactive: NCI-H23 lung 31% | NCI-H322M lung 54.7% | HOP-62 NSCLC 25.2% | NCI-H460 lung 37.6% | HOP-92 NSCLC 38.3% | NCI-H522 lung 25.1% | A549/ATCC NSCLC 16% | 786-0 renal 20.5% | COLO 205 colon 43.6% | DU-145 prostate 57.7% | K-562 leukemia 12.5% | MALME-3M melanoma 32.4% | MDA-MB-231 breast 39.3% | SF-268 CNS 39.9% | SF-539 CNS 38.2% | UACC-257 melanoma 38.7% | M14 melanoma 35.1%
active: RXF 393 renal -9.56% | SF-295 CNS -14%

CN1CCN(c2ccc(C(=O)/C=C/c3ccc(Cl)c(C(F)(F)F)c3)cc2)CC1
inactive: NCI-H23 lung 81.5% | NCI-H322M lung 78.8% | HOP-62 NSCLC 88.9% | NCI-H460 lung 88% | NCI-H522 lung 76.4% | A549/ATCC NSCLC 72.8% | 786-0 renal 79.9% | COLO 205 colon 60.6% | DU-145 prostate 77.9% | MALME-3M melanoma 88.4% | MDA-MB-231 breast 83.3% | RXF 393 renal 63.4% | SF-268 CNS 87% | SF-295 CNS 103% | SF-539 CNS 49.4% | UACC-257 melanoma 75.2% | M14 melanoma 87.2%
active: K-562 leukemia 7.64%

O=C(/C=C1\C=CN(CCCCO)c2ccccc21)n1ccc2ccccc21
inactive: NCI-H23 lung 101% | NCI-H322M lung 102% | HOP-62 NSCLC 84.2% | NCI-H460 lung 103% | HOP-92 NSCLC 98.4% | NCI-H522 lung 99.7% | A549/ATCC NSCLC 105% | 786-0 renal 107% | COLO 205 colon 104% | DU-145 prostate 107% | K-562 leukemia 109% | MALME-3M melanoma 99.2% | MDA-MB-231 breast 98.5% | RXF 393 renal 113% | SF-268 CNS 107% | SF-295 CNS 103% | SF-539 CNS 98.6% | UACC-257 melanoma 105% | M14 melanoma 94.6%

c1ccc(-c2c(-c3ccccc3)[n+](Cc3ccc4ccccc4c3)c(-c3ccccc3)n2Cc2ccc3ccccc3c2)cc1
active: NCI-H23 lung -81% | NCI-H322M lung -97% | HOP-62 NSCLC -66.9% | NCI-H460 lung -75.6% | HOP-92 NSCLC -89.8% | NCI-H522 lung -76.2% | A549/ATCC NSCLC -74.3% | 786-0 renal -76.9% | COLO 205 colon -57.8% | DU-145 prostate -92.6% | K-562 leukemia -30.9% | MALME-3M melanoma -82.5% | MDA-MB-231 breast -85.6% | RXF 393 renal -91.9% | SF-268 CNS -73.5% | SF-295 CNS -91.3% | SF-539 CNS -90% | UACC-257 melanoma -56.6% | M14 melanoma -72%

CN(C)CCn1c2ccc(N)cc2c2nc3ccccc3nc21
inactive: NCI-H23 lung 28.2% | NCI-H322M lung 34.7% | HOP-62 NSCLC 31.5% | NCI-H522 lung 30.1% | A549/ATCC NSCLC 25.8% | 786-0 renal 35.6% | DU-145 prostate 25.3% | K-562 leukemia 13.7% | MALME-3M melanoma 44.1% | MDA-MB-231 breast 32.7% | RXF 393 renal 35.4% | SF-268 CNS 43.4% | SF-295 CNS 32.3% | SF-539 CNS 21.3% | UACC-257 melanoma 38.4% | M14 melanoma 35.9%
active: NCI-H460 lung 6.26% | COLO 205 colon 9.4%

COc1ccc(Cn2cc3c(c2-c2cc(OC)c(OC)c(OC)c2)CCCc2cnoc2-3)cc1
active: NCI-H460 lung 7.42% | COLO 205 colon -0.67% | RXF 393 renal -2.75% | SF-295 CNS 5.29% | SF-539 CNS 2.82% | M14 melanoma 2.98%
inactive: NCI-H23 lung 32.5% | NCI-H322M lung 39.6% | HOP-62 NSCLC 43.2% | HOP-92 NSCLC 50.6% | NCI-H522 lung 10.4% | A549/ATCC NSCLC 33.6% | 786-0 renal 37.1% | DU-145 prostate 17.4% | K-562 leukemia 10.2% | MALME-3M melanoma 57.5% | MDA-MB-231 breast 32.4% | SF-268 CNS 57.7% | UACC-257 melanoma 81.5%

Cc1ccc(-c2nnc3sc(C4=Cc5ccccc5OC=C4)nn23)cc1
active: HOP-92 NSCLC -34.7%
inactive: NCI-H23 lung 96.4% | NCI-H322M lung 100% | HOP-62 NSCLC 121% | NCI-H460 lung 101% | NCI-H522 lung 91% | A549/ATCC NSCLC 92.3% | 786-0 renal 95% | COLO 205 colon 120% | DU-145 prostate 114% | K-562 leukemia 104% | MALME-3M melanoma 97.6% | MDA-MB-231 breast 94.1% | SF-268 CNS 105% | SF-295 CNS 98.9% | SF-539 CNS 95.3% | UACC-257 melanoma 88.4% | M14 melanoma 99.8%

C#CCOc1ccccc1C(Nc1ccccc1)c1nnnn1C1CCCCC1 (stereo not drawn)
inactive: NCI-H23 lung 103% | NCI-H322M lung 92.5% | HOP-62 NSCLC 103% | NCI-H460 lung 103% | HOP-92 NSCLC 103% | NCI-H522 lung 80.1% | 786-0 renal 88.3% | COLO 205 colon 112% | DU-145 prostate 105% | K-562 leukemia 77.5% | MALME-3M melanoma 100% | MDA-MB-231 breast 96.1% | RXF 393 renal 113% | SF-268 CNS 93.7% | SF-295 CNS 88.5% | SF-539 CNS 101% | UACC-257 melanoma 101%

CCCCCCCCNC(=O)c1ccc(Cn2c(CCCC)nc3c(N)nc4ccccc4c32)cc1
active: NCI-H460 lung 3.61% | NCI-H522 lung -50.4% | 786-0 renal -78.3% | COLO 205 colon -8.18% | K-562 leukemia -59.9% | MALME-3M melanoma -82.9% | MDA-MB-231 breast -71.6% | SF-295 CNS -80.8% | SF-539 CNS -87.1% | UACC-257 melanoma -70.3% | M14 melanoma -80.4%
inactive: NCI-H23 lung 38.8% | NCI-H322M lung 85.3% | HOP-62 NSCLC 75.5% | HOP-92 NSCLC 26.2% | A549/ATCC NSCLC 57.7% | DU-145 prostate 27.7% | RXF 393 renal 23.3% | SF-268 CNS 53.7%

O=C1[C@H]2Cc3c([nH]c4ccccc34)[C@@H](c3ccc(Cl)cc3)N2C(=O)CN1C1CCN(Cc2c(Cl)cccc2Cl)CC1
active: 786-0 renal -64%
inactive: NCI-H23 lung 27.7% | NCI-H322M lung 103% | HOP-62 NSCLC 84.9% | NCI-H460 lung 86% | HOP-92 NSCLC 21.5% | NCI-H522 lung 74.6% | A549/ATCC NSCLC 87.6% | COLO 205 colon 103% | DU-145 prostate 90.4% | K-562 leukemia 81.6% | MALME-3M melanoma 65.8% | MDA-MB-231 breast 53% | RXF 393 renal 109% | SF-268 CNS 85.6% | SF-295 CNS 73% | SF-539 CNS 77.7% | UACC-257 melanoma 102% | M14 melanoma 84.5%

O=c1c2ccccc2nc(COc2ccccc2)n1/N=C/C=C/c1ccccc1
inactive: NCI-H23 lung 95.9% | NCI-H322M lung 93% | HOP-62 NSCLC 98.6% | NCI-H460 lung 99.1% | HOP-92 NSCLC 102% | NCI-H522 lung 81.4% | A549/ATCC NSCLC 100% | 786-0 renal 100% | COLO 205 colon 113% | DU-145 prostate 104% | K-562 leukemia 109% | MALME-3M melanoma 96.9% | MDA-MB-231 breast 93.4% | RXF 393 renal 101% | SF-268 CNS 97.5% | SF-295 CNS 102% | SF-539 CNS 100% | UACC-257 melanoma 95.3% | M14 melanoma 97.8%

CCn1c2ccc(/C=N/OCCCN(C)C)cc2c2cc(/C=N/OCCCN(C)C)ccc21
active: NCI-H23 lung -5.99% | NCI-H322M lung -11.6% | NCI-H460 lung -3.59% | NCI-H522 lung -60.5% | A549/ATCC NSCLC -67.8% | 786-0 renal -42.5% | COLO 205 colon -55.6% | K-562 leukemia -17.5% | MALME-3M melanoma -88.3% | MDA-MB-231 breast -9.87% | RXF 393 renal -73.3% | SF-295 CNS -66.5% | SF-539 CNS -80.4% | UACC-257 melanoma -67.1% | M14 melanoma -84.4%
inactive: HOP-62 NSCLC 62.5% | HOP-92 NSCLC 30.6% | DU-145 prostate 17.1% | SF-268 CNS 79.1%

CC1(COc2ccc3ncc(C#Cc4cncc(C(=O)Nc5cc(C(C)(C)C)on5)c4)n3n2)COC1
active: HOP-92 NSCLC -22.6% | RXF 393 renal -2.4%
inactive: NCI-H23 lung 28.7% | NCI-H322M lung 60.4% | HOP-62 NSCLC 29.1% | NCI-H460 lung 23.3% | NCI-H522 lung 56.9% | A549/ATCC NSCLC 47.2% | 786-0 renal 52.3% | COLO 205 colon 61.9% | DU-145 prostate 53.5% | K-562 leukemia 16.2% | MALME-3M melanoma 30.2% | MDA-MB-231 breast 30.7% | SF-268 CNS 53.9% | SF-295 CNS 22.6% | SF-539 CNS 20.2% | UACC-257 melanoma 79.9% | M14 melanoma 28.7%
